PostGolgi yeast: growth inhibition of a yeast mutant, post-Golgi transport screen; post-Golgi transport phenotypic cell assay; inhibition, % at 10 µM; actives 0.9% (n = 98,000); AID 739;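 further: yeast cells grown in 1536-well plates; yeast grown about 18 h at 30C before absorbance read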
CYP2C19 inh: inhibitors of human CYP2C19 | CYP2C19 Supersomes, luciferin-H EGE luminescence, 30 min | inhibition, % at 5 µM | P33261 | actives 21% (n = 96,000) | AID 778;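 active means CYP2C19 inhibition above a set limit at 5 µM in the primary screen, cut at about 50% in these data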
Target sequence (P33261 whole entry, looked up): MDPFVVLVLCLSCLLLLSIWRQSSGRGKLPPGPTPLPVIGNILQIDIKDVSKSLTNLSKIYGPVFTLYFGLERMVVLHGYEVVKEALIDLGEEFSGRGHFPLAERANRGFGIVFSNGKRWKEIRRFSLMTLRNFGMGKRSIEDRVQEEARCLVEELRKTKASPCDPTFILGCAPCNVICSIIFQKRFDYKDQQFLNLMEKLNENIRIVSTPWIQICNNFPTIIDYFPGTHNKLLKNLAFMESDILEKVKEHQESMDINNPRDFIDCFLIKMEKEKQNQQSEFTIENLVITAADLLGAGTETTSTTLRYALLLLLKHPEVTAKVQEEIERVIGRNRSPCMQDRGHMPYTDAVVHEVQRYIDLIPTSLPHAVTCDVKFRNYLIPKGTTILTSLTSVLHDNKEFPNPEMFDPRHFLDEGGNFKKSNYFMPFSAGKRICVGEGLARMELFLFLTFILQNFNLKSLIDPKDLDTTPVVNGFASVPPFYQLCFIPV
CYP2C9 inhib: human CYP2C9 inhibition. actives 20% (n = 96,000). inhibition, % at 5 µM. P11712. CYP2C9 Supersomes, luciferin-H conversion, luminescence;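 active means blocking of liver enzyme CYP2C9 beyond about 50% at 5 µM, limit read from the data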
PostGolgi ctrl: yeast control strain growth, post-Golgi counter-screen | efflux-deficient yeast background strain, growth absorbance A615, 16 h | actives 5% (n = 98,000) | inhibition, % at 10 µM | AID 738
CYP2C9 activ: activators of human CYP2C9; P11712; recombinant CYP2C9, luciferin-H conversion, luminescence; stronger effect = higher value; factor 1 = untreated enzyme, 0 = blocked; activation factor at 5 µM; actives 1.4% (n = 96,000); AID 1024;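 active means activation factor of 2 or more for CYP2C9 at a 5 µM dose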
CYP2C19 act: increases human CYP2C19 enzyme activity; P33261; activation factor at 5 µM; 96,000 tested, under 10 active; AID 1025; recombinant CYP2C19, luciferin-H EGE luminescence; stronger effect = higher value; 0 = fully inhibited enzyme, 1 = untreated enzyme;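 active means activation factor of at least 2 at 5 µM in the primary screen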
Large screens that a line does not name were inactive. In the library only some 32% were active in any assay of this set; here they are far more common. Unless noted, no stated cut-off is given here; in the data, active means inhibition above about 30%; inactive means the rest.

CCCCOc1ccccc1NC(=O)CSc1nnnn1C(C)(C)C	CYP2C19 inh 56, CYP2C9 inhib 74
O=C(Cn1cnc2c(cnn2-c2ccc(Cl)cc2)c1=O)NCC1CCCO1 (stereo unspecified)	none
N#CCSc1nnc(CNc2cccc(Cl)c2)o1	none
Cc1cc(C(F)(F)F)n2nc(-c3cnn(C)c3C(F)(F)F)cc2n1	none
O=C(NCCc1ccccc1)C1CCCN(C(=O)NC2CCCCC2)C1 (stereo unspecified)	none
COc1cc2c(cc1OC)-c1nnc(C)n1C(C)(C)C2	none
COC(=O)c1sccc1NC(=O)c1cc2c(s1)CCCC2	CYP2C9 inhib 61.2
CCCC(=O)Nc1ccc(NC(=O)Cc2ccccc2)cn1	none
COC(=O)CSc1nnc(CNC(=O)Cc2ccccc2)n1C	none
CCOC(=O)N1CCC(N(C(=O)Nc2cccc(OC)c2)C(C)CC)CC1 (stereo unspecified)	CYP2C19 inh 56
CC(C)CCNC(=O)C1CCC(=O)N1C(C)C (stereo unspecified)	none
CCOC(=O)c1sc(NC(=O)/C=C/c2cnn(C)c2C)c(C(=O)OCC)c1C	none
O=C(COc1ccc2c3c(c(=O)oc2c1)CCC3)c1ccc2c(c1)OCO2	CYP2C19 inh 58, CYP2C9 inhib 82
CCn1c(SCC(=O)NCCc2ccccc2)nc2c(c1=O)SC(C)C2 (stereo unspecified)	CYP2C19 inh 76, CYP2C9 inhib 92
Cc1ccc(C)c(S(=O)(=O)N2CCN(CC(=O)N3CCc4ccccc4C3)CC2)c1	CYP2C19 inh 81, CYP2C9 activ 3.4
O=C(CC(NCCc1ccccc1)C(=O)O)Nc1ccc(O)cc1 (stereo unspecified)	none
COc1cccc(C2=NOC(C(=O)NCCN3CCOCC3)C2)c1 (stereo unspecified)	none
N#CC(C(=O)Nc1cccc(Cl)c1)=C1Nc2ccccc2N1	none
O=C(CSc1nnnn1C1CCCCC1)Nc1nc2c(s1)CCCC2	CYP2C19 inh 78.4
CSc1nnc(-c2sc3cc(C(F)(F)F)cnc3c2-c2ccccn2)n1C	none
O=C(NCCCN1CCOCC1)c1ccc(-n2nc(C(F)(F)F)cc2-c2cccs2)cc1	CYP2C9 inhib 65
CC1(C)Nc2ccccc2N(CCC(=O)N2CCOCC2)C1=O	none
COc1ccc(N2C(=O)CCC(C(=O)c3ccccc3)=C2C)cc1	CYP2C19 inh 95
Cc1ccc(C(=O)Oc2cccc(NC(=O)c3ccco3)c2)cc1S(=O)(=O)N1CCC(C)CC1	CYP2C19 inh 60, CYP2C9 inhib 85
CCOC(=O)C1Cc2c([nH]c3ccccc23)C(C)N1 (stereo unspecified)	CYP2C19 inh 82
CCOC(=O)c1ccc2c(c1)nc(SCC(=O)c1cc3ccccc3o1)n2CC	CYP2C9 inhib 78
Cc1ccc(N2C(=S)N=C(Nc3ccccc3C)C23CCOC(C)(C)C3)cc1 (stereo unspecified)	CYP2C9 inhib 51.1
CCOC(=O)/C(=N/Nc1ccc(C)cc1)S(=O)(=O)c1ccc(Cl)cc1	CYP2C19 inh 69.4, CYP2C9 inhib 89.8
COc1ccc(Cl)cc1NC(=O)C12CCC(C)(C(=O)O1)C2(C)C (stereo unspecified)	CYP2C19 inh 83
O=S(=O)(c1cnc[nH]1)N1CCN(c2ccccc2)CC1	CYP2C19 inh 64
O=C(NCCN1CCOCC1)c1ccccc1-c1ccccc1	none
CCOc1ccc(NC2=NCC(=O)N2Cc2cccs2)cc1	none
COc1ccc(C2/C(=C(/O)c3ccccc3)C(=O)C(=O)N2CCN2CCOCC2)c(OC)c1 (stereo unspecified)	none
CC(=O)Nc1ccc(NC(=O)CSCCc2ccccn2)cc1	none
S=C(c1ccc(-c2cc(Cl)ccc2Cl)o1)N1CCOCC1	none
CCC(=O)Nc1sc(C(=O)OC)c(C)c1C(=O)OC	none
CC(/C=N/NC(=O)c1ccc(Br)cc1)=C\c1ccccc1	none
COc1ccc(Cn2c(C3CC3)nc3ccc(NC(=O)C4CC4)cc3c2=O)cc1	none
COc1ccc(C(=O)Nc2cc(OC)cc(OC)c2)cc1	CYP2C19 inh 86.2
COc1ccccc1OCCSc1nnnn1-c1ccc(C)cc1	CYP2C19 inh 99.1
CCOC(=O)c1cccc(NC(=O)CS(=O)(=O)Cc2nc(-c3cccc(OC)c3)oc2C)c1	CYP2C9 inhib 75.8
COc1cccc(Cn2nnc(C(=O)Nc3cc(Cl)ccc3OC)c2N)c1	CYP2C9 activ 2.1
CC(C)(C)SCCNC(=O)c1ccccc1	CYP2C19 inh 62
Cc1cc(NC(=O)C2CC=CCC2C(=O)O)no1 (stereo unspecified)	none
CC(C)CCOC(=O)C1C2C=CC3(CN(Cc4cccs4)C(=O)C13)O2 (stereo unspecified)	none
